In all, about 6,200 compounds went through this assay and about 2,900 (47%) were called active. So high a share suggests a set chosen from earlier hits. The list shows a part of the results. A number with no mark means an inactive call. Cut-off read from the data, not from the text of the source: active = inhibition above about 50%; inactive = the rest.

What is called inhibition is the drop in the measured response relative to a control, in per cent.

A short description of the test: Mycobacterium tuberculosis growth inhibition, primary screen (AID 1259343). To be noted: inhibition: at 10 µM, hits give high values; outcome: 10 uM.
`CCCOc1ccc(Cc2nn[nH]n2)cc1`: the inhibition was 34.6%.
In the case of `N#Cc1ncn(Cc2nc3scc(-c4ccc(Br)cc4)c3c(=O)[nH]2)n1` it was 50.4% (active); in that of `FC(F)Oc1ccc(C2C=C(c3ccccc3)Nc3nnnn32)cc1` (stereo not given), -55.4%.
`CCc1c(C)nc(-n2nc(C)cc2NC(=O)c2cccc([N+](=O)[O-])c2)[nH]c1=O`: the inhibition is 99.7% (active).
As for `Fc1ccc(-c2nnc(-c3ccc4c(c3)OCO4)o2)cc1`, the inhibition was 70.5% (active).
In the case of `CC(C)(C)C1CCN(c2ncnc(Oc3ccc(F)cc3)c2N)CC1` it was 25.6%; in that of `O=C(OCC(=O)N1CCN(c2ccc(F)cc2)CC1)c1ccc(O)cc1`, 87.3% (active).
In the case of `Clc1cccc(-n2ncc3c(N4CCNCC4)nc(Cc4ccccc4)nc32)c1` it was 65.1% (active); in that of `Cc1nn(C(=O)C(C)N2C(=O)c3ccccc3C2=O)c(C)c1Br` (stereo not given), 14.3%; in that of `N#Cc1ccc(CN2CC=C(c3ccc(O)cc3)CC2)c(F)c1`, -43%.
On to `COc1cccc(-c2cc(C(=O)O)nc3cc(C(C)(C)C)nn23)c1`, for which the inhibition was 100% (active).
In the case of `CCCCNC(=S)N(C)N=Cc1c(F)c(F)c(F)c(F)c1F` it was 58% (active); in that of `COc1cccc(-c2noc(CSc3ncnc4sccc34)n2)c1`, 98.8% (active); in that of `O=C(N1CCc2ccccc2C1)N1c2ccccc2Sc2ccccc21`, -20%.
As for `CC1=CCCC(C)(C)C1C=CC(C)=NNc1nc2ccccc2[nH]1` (stereo not given), the figure is 36.3%; as for `Cc1ccc(NC(=O)CN2CCc3ccccc32)cc1F`, 54.7% (active); as for `C=CC(=O)Nc1cccc(Sc2nc(Nc3ccc(N4CCN(C)CC4)cc3)ncc2Cl)c1`, 33.2%.
In the case of `CCCC(C)Nc1ncnc2sc3c(c12)CCC(C)C3` (stereo not given) it was 84.8% (active); in that of `CCn1c(=S)[nH]c2sc3c(c2c1=O)CCCC3`, 38.1%; in that of `COc1ccc(NC(=O)CSc2cc(C)ccc2C)cc1Cl`, 88.7% (active).
`Cc1cn2nc(NC3CCc4ccccc43)sc2n1` (stereo not given): the inhibition was 41.4%.
In the case of `O=C(Cc1cccs1)N1CCC(c2nc(-c3ccc(C(F)(F)F)cc3)no2)CC1`, the inhibition is 67.2% (active).
As for `CC(C)(C)C(=O)Nc1nc(-c2cccc(Br)c2)cs1`, the figure is 57.1% (active).
As for `Nc1nnc(SCC(=O)c2ccc(OCc3ccccc3)cc2)s1`, the figure is 86.1% (active); as for `O=C1NC(=S)SC1=Cc1c(F)cccc1F`, 74.2% (active).
`O=C(COc1ccc(Cl)cc1)NC1(c2ccccc2)CCC1`: the inhibition was 29.4%.
As to `O=C(CNc1ccc(Cl)cc1F)N1CCCc2ccccc21`, the inhibition is 50.7% (active).
For `S=C(Nc1cccc(I)c1)NC1CCCCC1`, the inhibition is 93.2% (active).
As for `CC(NC(=O)Nc1cccnc1N1CCCC1)c1ccn(C)c1` (stereo not given), the figure is -18.1%; as for `CNC(=O)c1ccc(-c2cccc(-n3cccn3)c2)s1`, 91.2% (active).
As for `O=c1[nH]c(CN2CCN(c3ccccc3F)CC2)nc2ccsc12`, the figure is 13.7%; as for `O=C(Nc1ccc(Oc2cccnc2)cc1)C1CCN(Cc2cc(Cl)ccc2O)CC1`, 77.8% (active).
As for `CC(=NNc1nc(C)cc(C)n1)c1cc2c(ccc3ccccc32)o1`, the figure is 16.4%; as for `N#Cc1cccc(COC(=O)CC(NC(N)=O)c2cccs2)c1` (stereo not given), -9.57%; as for `CSc1ccc(Cn2c(C)c(C(=O)NCc3cccc([N+](=O)[O-])c3)sc2=O)cc1`, 24.4%.
As to `O=C(C=Cc1cccs1)NC1CCCCCC1`, the inhibition was 61.3% (active).
As for `O=C1C(c2ccccc2)C=Nc2c(-c3ccccc3)cnn21` (stereo not given), the figure is -23.2%.
As for `CC(NCc1cn(C)nc1-c1ccc(Oc2ccccc2)cc1)c1ccccc1` (stereo not given), the figure is 70.8% (active).
In the case of `CCc1cccc2c3c([nH]c12)C(CC)(CC(=O)O)OCC3` (stereo not given) it was 56.6% (active); in that of `Oc1ccc(-c2csc(Cc3ccccc3)n2)cc1O`, 30.3%.
In the case of `Cn1ccc(NS(=O)(=O)/C=C/c2ccc(Cl)cc2)n1`, the inhibition was 41.7%.
As to `CN(Cc1ccccc1C(F)(F)F)c1ncc(C(N)=O)cc1Cl`, the inhibition is 39.2%.
As for `CC(C)(C)c1nc2sc3c(c2c(=O)o1)CCCC3`, the inhibition is 25.7%.
As for `CN(C)P(=NC(=S)Nc1ccc(SC(F)F)cc1)(c1ccncc1)N(C)C`, the entry is “inactive”; as for `COCCCNC(=O)c1nn(-c2ccc(F)cc2)c2ncccc12`, 42.3%; as for `Fc1ccccc1COc1ccccc1CNc1nn[nH]n1`, 57.1% (active).
In the case of `C=C(Br)Cn1c(C=Cc2ccccc2)nc2ccccc21`, the inhibition is 89.4% (active).
As for `CN(Sc1ccccc1[N+](=O)[O-])c1ccccc1`, the figure is 30.9%; as for `O=C(O)c1sc(Br)c(I)c1I`, 7.67%; as for `O=C(Nc1nc2c(s1)CCc1ccccc1-2)C1CC1`, 64% (active).
As for `COCc1ccc(CN2CCCC(C(=O)Nc3ccc(-c4cscn4)cc3)C2)o1` (stereo not given), the figure is 29%; as for `CCCCCCCCc1nc(=S)[nH][nH]1`, 86.1% (active).
Take `COc1ccc(N2CCN(Cc3cc(C)c(C)cc3O)CC2)cc1`: the inhibition is 83.8% (active).
In the case of `CNc1nc(C)c(C(=O)c2ccc(C)cc2)s1` it was 86.1% (active); in that of `O=C(c1cc(COc2ccc3c(c2)CCCC3)on1)N1CCC(c2ccncc2)CC1`, 36.6%; in that of `C/C(=N/OC(=O)c1ccc(-c2ccccc2)cc1)C(C)(C)C`, 65.6% (active).
As for `Cc1cc(C)cc(C(=O)Nc2cc(C)nn2-c2nc(C)cc(=O)[nH]2)c1`, the figure is 100% (active).
As for `Cc1ccc(F)c(OCc2nc(Cc3ccccc3F)no2)c1F`, the figure is 81.3% (active).
Turning to `Cc1cnn(C2CN(c3ccc(S(=O)(=O)C(F)(F)F)cc3)C2)c1`, the inhibition is 84.2% (active).
With `CN(Cc1cccnc1)c1ccc2c(-c3ccccc3F)noc2n1`, the inhibition was 90.6% (active).
As for `COc1cccc(C=NNc2nc(-c3ccccc3)c(C)s2)c1OC`, the figure is 91.8% (active); as for `CCOc1ccc(Nc2ncnc3c2nnn3C)cc1`, 16.3%; as for `COc1ccc(C=CC(=O)c2ccc3ccccc3c2)cc1`, 60.1% (active).
As for `CC(C)(C)C(=O)Nc1nc(CC23CC4CC(CC(C4)C2)C3)cs1`, the figure is 38%; as for `O=C(Nc1ccc(F)cc1F)C1CCN(C(=O)c2cccnc2)CC1`, 85.7% (active); as for `N#Cc1c(F)cccc1N1CCN(c2ccccc2O)CC1`, -21.1%.
In the case of `O=C(Cc1ccccc1Cl)NCc1cc(F)cc(F)c1` it was 24%; in that of `CCN(CC)c1ccc(-c2n[nH]c(=S)o2)cc1`, -4.83%; in that of `O=C(Nc1ccc(Cl)c(Cl)c1)N(Cc1ccc(O)cc1)C1CC1`, 27.8%.
As for `CCc1cc(=O)[nH]c(-n2nc(C)cc2N)n1`, the inhibition was 83.4% (active).
In the case of `O=C(CSc1nnc(SCC(=O)c2cccs2)s1)c1cccs1` it was 96.8% (active); in that of `Cc1ccc(CSc2nc(CC(=O)NC3CCCC3)cs2)cc1`, 3.98%.
As for `CN(C1CCCCC1)S(=O)(=O)c1ccc2ccccc2c1`, the figure is 38.7%.
As for `COc1cc(F)ccc1Oc1ccc2c(C3CC3)noc2n1`, the figure is 47.7%; as for `COCCCNC(=O)CSc1nnc(Nc2ccccc2Cl)s1`, 80.1% (active).
With `CC(C)NC(=O)c1ccc(OCc2cccs2)cc1`, the inhibition was -17.8%.
In the case of `CCNc1nc(C(=O)N2CC3CCCC3C2)cs1` (stereo not given) it was 27.6%; in that of `NC(=O)C1CCN(C(=O)CCc2ccsc2)CC1`, 90.9% (active).
In the case of `C=Cc1ccc(CSc2nccn(-c3ccc(C)cc3)c2=O)cc1` it was 95.7% (active); in that of `C/C(=C/C(=O)NCCc1ccccc1F)CCc1ccccc1`, 23.7%.
As for `Fc1cccc(CNCC2CC(c3ccc(Cl)c(Cl)c3)=NO2)c1` (stereo not given), the figure is 57.1% (active); as for `COc1cc(C=NOCc2cccc3ccccc23)ccc1OC(F)F`, 52.4% (active).
Consider `COc1ccc(-c2nn3c(nc2=O)-c2ccccc2NC3C(C)C)cc1` (stereo not given), for which the inhibition entry was “inactive”.
In the case of `CCOCCCNC(=O)NC(=O)CSc1nnc(Nc2ccc(C)cc2)s1` it was 83% (active); in that of `CC(c1ccc(Cl)cc1)N(C)C(=O)c1ccc[nH]1` (stereo not given), -3.09%; in that of `c1ccc(OCc2noc(CN3CC[C@@H]4CCCC[C@H]4C3)n2)cc1`, 66.7% (active).
In the case of `O=C(O)c1cc(Oc2ccc([N+](=O)[O-])cc2)cc(Oc2ccc([N+](=O)[O-])cc2)c1` it was 60.2% (active).
Take `O=C(CCc1n[nH]c(=S)[nH]c1=O)NCc1cccc(C(F)(F)F)c1`: the inhibition is -13.8%.
As for `Cc1nnc(NCCC23CC4CC(CC(C4)C2)C3)c(C#N)c1C`, the figure is 50.3% (active).
Take `CC1(C)CC(=O)C(Sc2ccc(Br)cc2)=C(O)C1`: the inhibition was 57.1% (active).
In the case of `Cc1nc2cc(OCc3cc(C(=O)NCc4cc(F)ccc4C)no3)ccc2s1` it was 22.2%; in that of `CCCCCOc1cc(C)ccc1S(=O)(=O)N1CCCC1`, 41.6%; in that of `Cc1sc2nc(CSC3=NCCS3)[nH]c(=O)c2c1C`, 49%.
On to `O=C(Sc1cccc2cccnc12)c1ccccc1Cl`, for which the inhibition is 92.5% (active).
In the case of `COc1ccc(C=Nn2c(-c3ccc(Cl)cc3)csc2=N)cc1` it was 60.1% (active).
As for `Fc1ccccc1NC(=S)NCC1COc2ccccc2O1` (stereo not given), the figure is 11.1%; as for `O=[N+]([O-])c1ccc(C=NNc2ccc(Cl)cc2)o1`, -17.5%.
As for `COc1cccc2c1C(=O)c1c(O)c3c(c(O)c1C2=O)C[C@@](O)(C(C)=O)C[C@@H]3O[C@H]1C[C@H](N)[C@H](O)[C@H](C)O1`, the figure is 38.2%.
For `O=C(NCCC12CC3CC(CC(C3)C1)C2)c1ccc2c(=O)n3c(nc2c1)CCCCC3`, the inhibition was 67% (active).
In the case of `CCCS(=O)(=O)Oc1ccc([N+](=O)[O-])cc1-c1nc2ccccc2o1` it was 99.4% (active).
In the case of `Cc1ccc(CNc2nccn(-c3cc(C)cc(C)c3)c2=O)cc1` it was 53.9% (active); in that of `CCCCc1ccc(NC(=O)CCS(=O)(=O)c2ccc(Cl)cc2)cc1`, -52.4%; in that of `c1cc(NC2CCCCCC2)c2cccnc2c1`, 9.23%.
As for `Fc1ccccc1OCc1n[nH]c(=S)o1`, the figure is 47.7%.
As for `CN1CCc2c(sc(NC(=O)c3ccco3)c2-c2nc3ccccc3s2)C1`, the inhibition result was “inactive”.
